High-throughput results from PubChem BioAssay.
Rows were chosen to be rich in hits. Some 2.4% of all compounds tested hit in one or more screens of this group.
D2 ag-1: Beta-Arrestin HTS for Positive Allosteric Modulators of the Human D2 Dopamine Receptor: Agonists | D(2) dopamine receptor (Homo sapiens), P14416 | DiscoveRx PathHunter D2 beta-arrestin, luminescence, 90 min; 100% = 57 uM dopamine signal | activation, % (test concentration not listed) | 360,000 tested, 0.084% active | AID 624465, 2012; in the data active means activation above about 40%; inconclusive means between about 15% and that limit
Target sequence (P14416 whole entry, looked up): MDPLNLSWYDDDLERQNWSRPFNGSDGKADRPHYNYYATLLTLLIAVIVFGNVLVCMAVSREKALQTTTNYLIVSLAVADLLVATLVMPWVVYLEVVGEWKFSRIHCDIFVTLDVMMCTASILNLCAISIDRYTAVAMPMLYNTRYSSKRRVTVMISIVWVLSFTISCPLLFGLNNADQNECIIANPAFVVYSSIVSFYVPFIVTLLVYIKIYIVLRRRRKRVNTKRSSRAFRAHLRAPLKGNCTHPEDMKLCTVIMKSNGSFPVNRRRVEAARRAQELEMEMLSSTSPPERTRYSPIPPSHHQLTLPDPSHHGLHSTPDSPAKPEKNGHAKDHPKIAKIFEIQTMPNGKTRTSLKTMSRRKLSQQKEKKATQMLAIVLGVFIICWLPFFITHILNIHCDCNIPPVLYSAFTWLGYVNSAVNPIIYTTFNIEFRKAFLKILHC
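DiscoveRx PathHunter D2 beta-arrestin cells (2,100/well) attached overnight, then compound-stimulated 90 min at 37 C in HBSS/10 mM HEPES/0.1% Tween-20 buffer; beta-galactosidase complementation read by luminescence after 1 h at ambient temperature. Dopamine 57 uM final (EC100) as control.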
D2 PAM-1: Beta-Arrestin HTS for Positive Allosteric Modulators of the Human D2 Dopamine Receptor: Potentiators; DiscoveRx D2 beta-arrestin cells, luminescence, 90 min; 100% = 57 uM dopamine signal; 360,000 tested, 0.23% active; D(2) dopamine receptor (Homo sapiens), P14416; potentiation, % (concentration not given with the values); in the data active means potentiation above about 50%; inconclusive means mostly about 30% to 49%
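PathHunter D2 cells, attached overnight at 37 deg C, received compound in DMSO plus dopamine at EC20 (50 nM final) for 90 min at 37 deg C. Beta-arrestin recruitment was read as luminescence after 1 h with detection reagent at ambient temperature.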
D2 ag-2: HTS Assay for Allosteric Agonists of the Human D2 Dopamine Receptor: Primary Screen for Agonists; HEK293 T-REx D2 cells, calcium flux agonist mode; AID 485358, 2010; 340,000 tested, 0.53% active; D(2) dopamine receptor (Homo sapiens), P14416; activation, % at 2 µM;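 active means activation over 3 SD above normal in the single-dose calcium agonist read, cut at about 30% in these data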; further: 0% is about no effect
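In this primary screen, compounds producing a positive calcium signal within 180 s of addition to tetracycline-induced, force-coupled HEK293 Trex D2 cells are flagged; cells are dye-loaded with a no-wash calcium kit beforehand.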
D2 PAM-2: HTS Assay for Positive Allosteric Modulators of the Human D2 Dopamine Receptor: Primary Screen for Potentiators. D(2) dopamine receptor (Homo sapiens), P14416. AID 485347, 2010. potentiation, % at 10 µM. 340,000 tested, 0.34% active. HEK293 T-REx D2, calcium flux, EC20 dopamine potentiation;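 active means potentiation over 3 SD above the plate norm, cut at about 30% in these data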; further: 0% is about no effect
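Potentiation of an EC20 dopamine calcium response measured kinetically over 180 s, after a preceding 180 s compound-only read flagging agonists. Cells: inducible Hek293 Trex D2 line, 4000/well, cultured overnight at 30 C before dye loading.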
D2 antagonist: HTS Assay for Allosteric Antagonists of the Human D2 Dopamine Receptor: Primary Screen for Antagonists. D(2) dopamine receptor (Homo sapiens), P14416. HEK293 TREx D2 cells, calcium flux, dopamine EC80. inhibition, % at 10 µM. 340,000 tested, 2% active; in the data active means inhibition above about 30%; inactive means below that, where a call was filed; further: 0% is about no effect
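Antagonism is scored as inhibition of an EC80 dopamine-evoked calcium signal in a force-coupled, tetracycline-inducible HEK293 T-REx D2 line, with compound present 180 s before agonist.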
An asterisk follows results filed as active; ! = not confirmed by another sample.

Screening O=C(Nc1cccc(Cl)c1)Nc1c[nH]c(=O)[nH]c1=O returned D2 ag-1 4, D2 PAM-1 -4, D2 ag-2 0, D2 PAM-2 -10 and D2 antagonist 34*.
Screening COC(=O)CN1C(=O)COc2ccc(S(=O)(=O)N3CCOCC3)cc21 returned D2 ag-1 -1, D2 PAM-1 0, D2 ag-2 1, D2 PAM-2 6 and D2 antagonist 46*.
Cc1cccc(CNC(=O)CN2CC(C)Sc3ccccc32)c1 (stereo not given) was read as D2 ag-2 -1 and D2 PAM-2 -7.
For COc1ccc(/C(N)=N/OC(=O)c2ccc3c(c2)OCO3)cc1 the results were D2 ag-1 inconclusive, D2 PAM-1 103*, D2 ag-2 1, D2 PAM-2 4 and D2 antagonist -30.
`Cc1cc(Cl)ccc1OCCSc1nnc(-c2cccs2)o1` gave D2 ag-2 -2 and D2 PAM-2 16.
Screening O=C(Nc1nnc(SCc2ccc(F)cc2)s1)c1cnccn1 returned D2 ag-1 -3, D2 PAM-1 -12, D2 ag-2 1, D2 PAM-2 1 and D2 antagonist 33*.
`COc1ccc(N2CC(NC(=O)/C=C\c3ccccc3)CC2=O)cc1OC` (stereo not given) gave D2 ag-2 0 and D2 PAM-2 14.
For Cc1cccc(CNC(=O)c2cnc3c(-c4cccc(C)c4)c(C)nn3c2C)c1 the results were D2 PAM-2 -11.
Screening Cc1cc(OCC(=O)NC2CCN(Cc3ccccc3)CC2)c2c(C)cc(=O)oc2c1 returned D2 ag-1 -2, D2 PAM-1 -39, D2 ag-2 0, D2 PAM-2 -22 and D2 antagonist 54*.
Screening Brc1ccc(C2=Nc3cccc4cccc(c34)N2)o1 returned D2 ag-1 inconclusive, D2 PAM-1 84*, D2 ag-2 1, D2 PAM-2 4 and D2 antagonist -10.
O=C(NCCc1ccccc1)C(=O)NCC(c1cccnc1)N1CCN(c2ccccc2)CC1 (stereo not given) was read as D2 ag-2 0.
Screening O=C(CN1CCc2[nH]c3ccccc3c2C1)N1CCCCC1 returned D2 ag-1 -2, D2 PAM-1 -29, D2 ag-2 1, D2 PAM-2 -12 and D2 antagonist 23.
Screening CCN1CCN(S(=O)(=O)c2ccc(Cl)c(C(=O)NC3CC3)c2)CC1 returned D2 ag-1 -3, D2 PAM-1 -6, D2 ag-2 1, D2 PAM-2 -7 and D2 antagonist -53.
`O=C(Nc1cc(-c2ccccc2)cs1)c1ccco1` gave D2 ag-1 -1, D2 PAM-1 2, D2 ag-2 -1, D2 PAM-2 1 and D2 antagonist 31*.
Cc1ccn2c(=O)nc(SCC(=O)Nc3cc(C)on3)nc2c1 was read as D2 ag-1 -1, D2 PAM-1 1, D2 ag-2 -1, D2 PAM-2 -10 and D2 antagonist 42*.
For COc1cc(NC(=O)COCc2cc(-c3ccc4c(c3)OCO4)on2)c(OC)cc1Cl the results were D2 ag-2 1 and D2 PAM-2 3.
For CN(C)c1nc2n(c(=O)n1)CCS2 the results were D2 ag-1 0, D2 PAM-1 1, D2 ag-2 0, D2 PAM-2 16 and D2 antagonist 0.
`CC(Oc1ccccc1)C(=O)Nc1c(C(=O)Nc2cccc(F)c2)oc2ccccc12` (stereo not given) gave D2 ag-2 0 and D2 PAM-2 14.
`Cc1ccc(C(=O)COC(=O)CSc2cccc3cccnc23)c(C)c1` gave D2 ag-1 -5 and D2 PAM-1 57*.
Screening CCOc1ccc(NC(=O)CSc2cn(CC(=O)N3CCCCCC3)c3ccccc23)cc1 returned D2 ag-2 0 and D2 PAM-2 2.
Screening CCN1CCN(S(=O)(=O)c2ccc(Cl)c(C(=O)NC(C)(C)C)c2)CC1 returned D2 ag-1 -5, D2 PAM-1 -3, D2 ag-2 5, D2 PAM-2 -9 and D2 antagonist 30*.
Screening COc1ccc(CNC(=O)C2CCN(S(=O)(=O)c3cccc(C(F)(F)F)c3)CC2)cc1 returned D2 ag-1 4, D2 PAM-1 11, D2 ag-2 0, D2 PAM-2 -6 and D2 antagonist 6.
Screening Cc1nc(COc2ccc(C(=O)NCc3ccccc3CN3CCCCC3)cc2)cs1 returned D2 ag-1 -3, D2 PAM-1 -5, D2 ag-2 -1, D2 PAM-2 15 and D2 antagonist -21.
For CCOc1cc(/C=N/NC(=O)c2nnn(-c3nonc3N)c2C)ccc1OCc1cccc(F)c1 the results were D2 ag-1 -2, D2 PAM-1 -5, D2 ag-2 0, D2 PAM-2 55* and D2 antagonist -7.
For NC(=O)CCN1CCN(CCOC2Cc3cc(Cl)ccc3Sc3ccccc32)CC1 (stereo not given) the results were D2 ag-1 3, D2 PAM-1 -37, D2 ag-2 0, D2 PAM-2 -25 and D2 antagonist 94*.
For O=C1NC(=Nc2ccccc2)SC1Cc1ccccc1 (stereo not given) the results were D2 ag-1 -2, D2 PAM-1 -3, D2 ag-2 -1, D2 PAM-2 41* and D2 antagonist 0.
For COc1ccccc1OCC(=O)N(Cc1ccc(Cl)cc1)CC1CCCO1 (stereo not given) the results were D2 ag-2 3 and D2 PAM-2 5.
`CCOC(=O)N1CCN(C(=O)c2ccc3nc(N4CCCCC4)sc3c2)CC1` gave D2 ag-1 2, D2 PAM-1 4, D2 ag-2 0, D2 PAM-2 10 and D2 antagonist 12.
`CCOc1ccc(NC(=O)CCc2nc3cccnc3n2-c2ccccc2)cc1` gave D2 ag-2 -1 and D2 PAM-2 7.
Screening c1nnc(-c2ccc3c(c2)OCO3)o1 returned D2 ag-1 4, D2 PAM-1 5, D2 ag-2 1, D2 PAM-2 -2 and D2 antagonist 31*.
Screening CC1CCN(C(=O)CN2C(=O)C(=O)N(C)C2=O)c2ccccc2S1 (stereo not given) returned D2 ag-1 -1, D2 PAM-1 -4, D2 ag-2 1, D2 PAM-2 -3 and D2 antagonist 44*.
